These results are taken from PubChem BioAssay (NCI).

About 83,000 compounds went through this panel and 20% of them were active in at least one assay; those are over-represented in the sample as a whole.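 Cell lines were cultured in 96-well plates, exposed to a single compound concentration, and assessed for percent growth 48 hours later.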 Calls of active or inactive are those of the source.

This assay relates to COLO 205 colon. The assay is described as follows: NCI-60 one-dose screen, 48 h (100 = growth as untreated, 0 = no growth, -100 = all killed). As to conditions: 10 µM unless noted. Here is the method:
Cells are grown in 96 well plates and exposed to the test compound for 48 hours. Compounds are tested at a single concentration, which is 10^-5 M for most compounds. The reported endpoint is percent growth (GI% or GIPRCNT), where numbers from 0 - 100% represent growth inhibition, and numbers from -100% - 0 represent cell death. For example, a value of 40 represents 60% growth inhibition. A value of 0 means no net growth occurred over the course of the experiment. A value of -40 indicates 40% of cells at the beginning of the experiment died by the end of the experiment. A value of -100 means all cells are dead at the end of the experiment.
NCI-60 Human Tumor Cell Lines Screen was performed using the standard one-dose NCI protocol, which is described in more detail at https://dtp.cancer.gov/discovery_development/nci-60/default.htm.
Compounds with GIPRCNT values below 10 were considered active. Activity score was based on GIPRCNT using the following formula: […]
Score is 0 for GIPRCNT values of 100 or above, 50 for GIPRCNT values of 0, and 100 for GIPRCNT values of -100.
For the compound `O=c1[nH]c(=S)[nH]c(O)c1/C=C1\C=Nc2ccccc21`, the growth was 78.8% (inactive).
The same measure for `CC(C)(C)c1cc(C[P+](c2ccc(Cl)cc2)(c2ccc(Cl)cc2)c2ccc(Cl)cc2)cc(C(C)(C)C)c1O`: 50.4% (inactive); for `COc1cc(NC(=O)CSc2nc3ccc(Cl)cc3c(=O)n2-c2ccc(F)cc2)cc(OC)c1OC`: 107% (inactive).
As to `CC1(C)N=C(N)N=C(N)N1c1cccc(CCCCOc2ccccc2)c1`, the growth was 29.3% (inactive).
Consider `CCC(C)[C@H](NC(=O)Nc1cc(C(F)(F)F)cc(C(F)(F)F)c1)C(=O)N[C@@H](Cc1cn(C)cn1)C(=O)OC` (stereo not given in full), for which the growth was -83.9% [100 µM] (active).
As to `O=C(/C=C1\C(=O)N(Cc2ccc([N+](=O)[O-])cc2)c2ccccc21)c1ccc(OCCN2CCCC2)cc1`, the growth is 81% (inactive).
As for `CC(O)CN(CCO)CCN(CCO)CC(C)O` (stereo not given), the growth is 115% (inactive).
As for `OCCN1CCN(CC/C=C2/c3ccccc3Sc3ccc(C(F)(F)F)cc32)CC1`, the growth is 1.04% (active).
On to `CNCCCNCCCCNCCCN1C(=O)c2ccc3c4c(ccc(c24)C1=O)C(=O)N(CCCNCc1ccccc1OC)C3=O`, for which the growth was 10.8% (inactive).
As to `C=CCC(CCC(CC=C)C(=O)OCC)C(=O)OCC` (stereo not given), the growth is 110% (inactive).
On to `Cc1cc(CSc2ccc(Cl)cc2)ccc1N`, for which the growth is 107% (inactive).
With `O=C(Nc1cccc2[nH]c(C(F)(F)F)nc12)c1ccc(F)cc1`, the growth was 95.1% (inactive).
Consider `O=C(O)COc1ccc([N+](=O)[O-])cc1Cl`, for which the growth is 110% (inactive).
Take `O=C(CN1C(=O)NC(c2ccccc2)(c2ccccc2)C1=O)c1ccc(N2CCCC2)cc1`: the growth is 103% (inactive).
On to `Cc1c(O)c(N=Nc2ccc(C(=O)O)c(O)c2)c2ccccc2c1O`, for which the growth was 119% (inactive).
On to `Cc1ccc(C(=O)NN)cc1`, for which the growth is 115% (inactive).
The same measure for `COc1cc2cc3cc4cc(OC)c(OC)cc4c(C)[n+]3cc2cc1OC` (tested in a mixture with another compound): 111% (inactive); for `CC1(c2ccc(Br)cc2)NC(=O)NC1=O` (stereo not given): 113% (inactive); for `N/C(=N\O)c1ccncc1`: 103% (inactive).
As to `COc1ccc(C2C3(C#N)C(N)=NC(=C(C#N)C#N)C23C#N)cc1OC` (stereo not given), the growth is 123% (inactive).
For `CCCCCCCCc1ccc(OCCOCC[N+](C)(C)CC)cc1` (tested in a mixture with another compound), the growth was -42.1% (active).
Turning to `Cc1nnc(-c2cc3c(ccc4ccccc43)oc2=O)c2cn(-c3ccc(Cl)cc3)nc12`, the growth is 111% (inactive).
For the compound `CC1Cc2cc(F)ccc2-n2cccc21` (stereo not given), the growth was 94.6% (inactive).
The same measure for `CC(=O)Nc1nc(C)c(C(=O)NNC(=O)Nc2ccccc2)s1`: 105% (inactive); for `CCCCCCCCCCCCCCCCCCOP(=O)(O)O`: 111% (inactive); for `C=CCSc1nnc(COc2ccc3c(C)c(Cc4ccccc4)c(=O)oc3c2C)o1`: 117% (inactive).
On to `Cc1ccc(NCc2cn(-c3ccc(C(=O)O)cc3)nc2-c2ccc(C(=O)O)cc2)cc1`, for which the growth is 104% (inactive).
The same measure for `CCC(C)C1NC(=O)C(CCCCN)NC(=O)C(CCCCN)NC(=O)C(CC(C)C)NC(=O)C(CCCCN)NC(=O)C(C(C)CC)NC(=O)C(C(C)C)NC(=O)C(C(C)CC)NC(=O)C(CCCCN)NC(=O)C(CCCCN)NC(=O)C(C)NC(=O)C(CCCCN)NC(=O)C(CC(C)C)NC1=O` (stereo not given): -59.4% (active); for `Ic1ccc(SSc2ccc(I)cc2)cc1`: 124% (inactive); for `CC(=O)NNC(=O)c1sc(NC(C)=O)nc1C`: 108% (inactive).
For `COc1ccc(C2=NN(C(=O)c3cc(-c4ccc(C)cc4)nc4ccccc34)C(c3cc(-c4ccccc4)nn3-c3ccccc3)C2)cc1` (stereo not given), the growth was 106% (inactive).
As for `COC(=O)c1ccc(C(=Nc2ccc(N(C)C(=O)CN3CCN(C)CC3)cc2)c2c(O)[nH]c3ccc(C(=O)OC)cc23)cc1`, the growth was 21.8% (inactive).
For the compound `COC(=O)[C@@H]1[C@H](O)[C@H](C)[C@H](O)[C@H](C)/C=C\C=C(C)C(=O)Nc2c(C)c(OC(C)=O)c3c(c2O)C(=O)C(C)=C2OCOC(=C23)C(C)=C[C@@](C)(O)[C@H](O)[C@@H](C)[C@H]1OC(C)=O`, the growth was 116% (inactive).
For `Cc1ccc([C@@H]2C[C@H](O)Cc3ccccc3N2)s1`, the growth is 98.8% (inactive).
Regarding `CC(=O)Nc1nc(C)c(C(=O)N/N=C/c2cccs2)s1`, the growth is 101% (inactive).
The same measure for `O=Nc1c(-c2c(O)[nH]c3cc(Br)ccc23)[nH]c2ccccc12`: -100% (active); for `COC1(OC)N=C(N)C2(C#N)C3(C(=O)Nc4ccccc43)C12C#N` (stereo not given): 116% (inactive); for `Cc1ccc(C(=O)C(Br)C(Br)c2ccccc2)cc1` (stereo not given): 52.8% (inactive).
As for `O=C(NCCO)C(F)(F)F`, the growth was 110% (inactive).
Regarding `CCOc1ccccc1/C=N\N=C(N/N=C/c1ccccc1OCC)N/N=C/c1ccccc1OCC`, the growth is -38.9% (active).
